The source made the active and inactive calls. The rule behind the calls is not given here.
Biological target: Serine/threonine-protein kinase pim-1 (Homo sapiens) (UniProt P11309)
Test: compound-induced PIM1 thermal stabilization – biophysical, human, melting temperature shift (AID 393)
Settings: Thermal shift assay, hits give high values; at 10 µM, protein 2 µM, buffer 10 mM PIPES, pH 6.5, NaCl 150 mM unless noted

Serine/threonine-protein kinase pim-1 (Homo sapiens), sequence (P11309 whole entry, looked up): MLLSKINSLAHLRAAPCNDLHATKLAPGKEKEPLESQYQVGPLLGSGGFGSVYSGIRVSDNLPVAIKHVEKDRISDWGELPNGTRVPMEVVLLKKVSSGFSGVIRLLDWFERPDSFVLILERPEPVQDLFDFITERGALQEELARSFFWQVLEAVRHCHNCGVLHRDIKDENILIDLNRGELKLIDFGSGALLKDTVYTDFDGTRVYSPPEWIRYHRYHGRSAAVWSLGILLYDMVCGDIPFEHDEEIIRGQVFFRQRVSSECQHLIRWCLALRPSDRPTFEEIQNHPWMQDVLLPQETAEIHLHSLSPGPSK

SMILES	Tm shift
O=C1NC(=O)c2c1c1c3ccccc3[nH]c1c1[nH]c3cc(Br)ccc3c21	7.64 Celsius (active)
NCCNc1ncc(C(N)=O)c(Nc2cccc(C(F)(F)F)c2)n1	5.5 Celsius [at 10 µM, protein 2 µM, buffer 10 mM Na Citrate, pH 6.5, NaCl 150 mM] (active)
Clc1cccc(-c2cnc3ccc(NCCc4ccccn4)nn23)c1	7.06 Celsius [at 5 µM, protein 1 µM, buffer 10 mM HEPES] (active)
CC(C)[C@@H](CO)Nc1ccc2ncc(-c3cccc(OC(F)(F)F)c3)n2n1	8.65 Celsius (active)
CCC(CO)Nc1ccc2ncc(-c3cccc(OC(F)(F)F)c3)n2n1 (stereo not given)	9.04 Celsius (active)
CC(C)[C@@H](CO)Nc1ccc2ncc(-c3cccc(O)c3)n2n1	3.61 Celsius (active)
Clc1cccc(Nc2ccn3ncc(-c4ccc5c(c4)OCO5)c3n2)c1	6.19 Celsius (active)
O=C(O)c1cccc(-c2cnc3ccc(NC4CCOCC4)nn23)c1	9.27 Celsius (active)
Clc1cccc(Nc2ccn3ncc(-c4ccsc4)c3n2)c1	3.99 Celsius [at 10 µM, protein 2 µM, buffer 25 mM HEPES, pH 7.5, NaCl 250 mM] (active)
CC(C)[C@@H](CO)Nc1ccc2ncc(-c3cccc(F)c3)n2n1	5.64 Celsius (active)
CCC(CO)Nc1ccc2ncc(-c3cccc(CO)c3)n2n1 (stereo not given)	3.17 Celsius (active)
Oc1[nH]c2ccccc2c1C=Nc1ccc2c(c1)OCCO2	4.66 Celsius (active)
CC(C)[C@@H](CO)Nc1ccc2ncc(-c3cccc(Cl)c3)n2n1	6.86 Celsius (active)
CCC(CO)Nc1ccc2ncc(-c3ccc(F)c(Cl)c3)n2n1 (stereo not given)	9.05 Celsius (active)
O=c1[nH]cnc2c1sc1nc3ccccc3cc12	3.3 Celsius (active)
OCC1=C(O)C(O)[C@@H](N2CNc3cc(Cl)c(Cl)cc32)O1 (stereo not given in full)	3.7 Celsius [at 10 µM, protein 2 µM, buffer 10 mM Na Citrate, pH 6.5, NaCl 150 mM] (active)
CNC(=O)c1cc(Oc2ccc(NC(=O)Nc3ccc(C)c(C(F)(F)F)c3)cc2)ccn1	3.1 Celsius [at 10 µM, protein 2 µM, buffer 10 mM Na Citrate, pH 6.5, NaCl 150 mM] (active)
COCCNc1ccc2ncc(-c3cccc(Cl)c3)n2n1	6.33 Celsius (active)
Oc1cc(O)cc(/C=C/c2ccc(O)c(O)c2)c1	3.2 Celsius [at 10 µM, protein 2 µM, buffer 10 mM Na Citrate, pH 6.5, NaCl 150 mM] (active)
FC(F)(F)Oc1cccc(-c2cnc3ccc(NCC4CC4)nn23)c1	7.73 Celsius (active)
NCCNC(O)(O)c1cccc2c(Cl)cccc12	3.5 Celsius [at 10 µM, protein 2 µM, buffer 10 mM Na Citrate, pH 6.5, NaCl 150 mM] (active)
CC(C)[C@@H](CO)Nc1ccc2ncc(-c3ccc(C#N)cc3)n2n1	4.53 Celsius (active)
O=C1NCc2c1c1c3ccccc3[nH]c1c1[nH]c3ccccc3c21	7.8 Celsius [at 10 µM, protein 2 µM, buffer 10 mM Na Citrate, pH 6.5, NaCl 150 mM] (active)
Clc1ccc(-c2cnc3ccc(NC4CCOCC4)nn23)cc1	7.28 Celsius (active)
CC(=O)Nc1cccc(-c2cnc3ccc(N[C@H](CO)C(C)C)nn23)c1	4.84 Celsius (active)
Oc1cccc(-c2cnc3ccc(NC4CCOCC4)nn23)c1	3.66 Celsius (active)
c1ccc(-c2cnc3ccc(NCc4ccco4)nn23)cc1	3.07 Celsius [at 5 µM, protein 1 µM, buffer 10 mM HEPES] (active)
Nc1cc2ncnc(Nc3cccc(Br)c3)c2cc1N	3.4 Celsius [at 10 µM, protein 2 µM, buffer 10 mM Na Citrate, pH 6.5, NaCl 150 mM] (active)
c1ccc(-c2cnc3ccc(NCc4cccs4)nn23)cc1	5.81 Celsius [at 5 µM, protein 1 µM, buffer 10 mM HEPES] (active)
COc1ccc2oc3c(=O)[nH]cnc3c2c1	3.45 Celsius (active)

Source: PubChem BioAssay AID393 (SGCOxCompounds, 2006)
